Among all 3,300 compounds or so, about 280 (8.5%) were called active. For the sample, actives were picked, then their nearest neighbours and some compounds at random. A number with no mark means an inactive call.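 Rule for the calls: active = mean growth inhibition over the two runs of 50% or more; inactive = mean growth inhibition under 50%.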

The assay in a line: A549 NSCLC cell proliferation inhibitors – ATP luminescence, human non-small cell lung line, primary screen (AID 371).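 Note: compound exposure lasted 72 h before the ATP read; 0% = untreated cell signal and 100% = no luminescence left.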 The conditions noted are these: at 10 µM, active compounds read high.
Consider `CCc1ccccc1NC(=O)CSC1=C(C#N)C(c2ccc(O)c(OC)c2)C2=C(CCCC2=O)N1` (configuration not stated), for which the growth inhibition is 35%.
Take `CCOc1ccc(N=C2C(=O)N(CN3CCOCC3)c3ccccc32)cc1`: the growth inhibition was 20.3%.
With `CCCC1C2C(=O)N(c3ccccc3OC)C(=O)C2ON1c1ccccc1` (configuration not stated), the growth inhibition is 5.99%.
As for `CC(=O)NC1(C(F)(F)F)C(=O)Nc2c1c(=O)n(C)c(=O)n2C` (configuration not stated), the growth inhibition was 0.54%.
Turning to `CCCOc1ccc2nc(NC(=O)OC)[nH]c2c1`, the growth inhibition was 48.4%.
The result for `COc1ccc2c(c1)nc(N)n2Cc1ccccc1` reads 21.8%.
In the case of `Cc1ccc(-n2ncc3c(NCc4ccc5c(c4)OCO5)ncnc32)c(C)c1` it was 52.8% (active).
Take `Cc1ccc(/C(O)=C2/C(=O)C(=O)N(Cc3ccco3)C2c2cccs2)cc1` (configuration not stated): the growth inhibition was -0.53%.
The result for `CCNC(=O)COn1c(SCC(=O)NCC)nc2ccccc2c1=O` reads -0.37%.
In the case of `C=CCc1cccc(/C=N/n2cnnc2)c1O` it was 2.3%; in that of `CCCCOc1ccc(CN(C)c2ncnc(N)n2)cc1`, 51.9% (active); in that of `COc1ccc(-n2c(SCC(N)=O)nc3sc4c(c3c2=O)CCN(C)C4)cc1`, 8.23%.
The result for `O=C1CC(NCc2ccncc2)C(=O)N1c1ccc(Cl)cc1` (configuration not stated) reads -4.36%.
On to `N#CC1=C2SCC(O)(c3ccccc3)N2C(=O)CC1c1ccccc1` (configuration not stated), for which the growth inhibition is 61.5% (active).
The result for `CCOc1ccc(S(=O)(=O)N(C)C)cc1-c1nc2c(C(C)(C)C)nn(C)c2c(=O)[nH]1` reads -2.28%.
In the case of `Cc1ccc(-c2nnc(-c3ccccc3)o2)cc1Br` it was 10.3%; in that of `O=C(NC1(C(F)(F)F)C(=O)Nc2c1c(=O)[nH]c(=O)n2-c1ccccc1)c1cccnc1` (configuration not stated), 1.94%; in that of `CCCCNc1nc2c(c(=O)n(C)c(=O)n2C)n1Cc1cccc(OC)c1`, 59.5% (active).
The result for `COc1ccc(Nc2cc(C)nc(-n3nc(C)cc3C)n2)cc1` reads 66.2% (active); that for `COC(=O)/C(C#N)=C1/SC=C(C)N1c1ccccc1`, 4.54%.
With `Cc1cc(/C(O)=C2\C(=O)C(=O)N(CCN(C)C)C2c2ccncc2)ccc1OCc1ccccc1` (configuration not stated), the growth inhibition is 2.4%.
The result for `COc1ccc(C2N3CC4(C)CN2CC(C)(C3)C4O)cc1OC` (configuration not stated) reads 0.13%.
In the case of `CC(=O)O[C@H]1C(=O)[C@]2(C)[C@H]([C@H](OC(=O)c3ccccc3)[C@]3(O)C[C@H](OC(=O)[C@H](O)[C@@H](NC(=O)c4ccccc4)c4ccccc4)C(C)=C1C3(C)C)[C@]1(OC(C)=O)CO[C@@H]1C[C@@H]2O`, the growth inhibition is 65.8% (active).
With `CN1CCN(C(=O)CSc2nc(-c3cccs3)ccc2C#N)CC1`, the growth inhibition was 3.23%.
With `Cn1c(NCc2ccccc2)nc2c1c(=O)n(Cc1ccccc1)c(=O)n2C`, the growth inhibition is 39.1%.
In the case of `N#C/C(C(=O)NCc1ccco1)=C1/SC(Cc2ccc(Cl)cc2)C(=O)N1c1ccccc1` (configuration not stated) it was 5.74%; in that of `N#Cc1c(NCCCO)nc(-c2ccccc2)c2c1CCCC2`, 32.5%.
On to `CCC(=O)Nc1nc(C)c(Oc2ccccc2)c(=O)[nH]1`, for which the growth inhibition is 1.39%.
As to `CCCCCSc1nc(O)cc(=O)[nH]1`, the growth inhibition was -0.41%.
The result for `CCOC(=O)C1CCCN(c2nc3ccccc3nc2C(C#N)C(=O)OC(C)COC)C1` (configuration not stated) reads 24.2%; that for `Nc1c2c(nc3ccccc13)N(C1CCCCC1)CC2`, 38.8%; that for `OCCNc1ncnc2c1c(-c1ccccc1)c(-c1ccccc1)n2Cc1ccco1`, 53.2% (active).

(Values after PubChem BioAssay AID371 (SRMLSC, 2006).)
